Results taken from ChEMBL document CHEMBL5308504, “Tm Shift (DSF) assay results for EUbOPEN Chemogenomics Library” (2023).

Each compound was assayed against Bromodomain-containing protein 4 (Homo sapiens) (UniProt O60885). Details: Compound concentration 20.0 uM, Protein concentration 2.0 uM, Result type QC Liability.

SMILES | ΔTm
CNC(=O)c1c[nH]c2ccc(Nc3nccc(-c4ccccn4)n3)cc12 | -1.78 °C
O=C1CN(c2ccccc2F)C(NCCN2CCOCC2)=C1c1nc2cc(Br)ccc2c(=O)[nH]1 | -12.3 °C
C[C@H](CCOc1cccc(CC(=O)O)c1)N(Cc1cccc(C(F)(F)F)c1Cl)CC(c1ccccc1)c1ccccc1 | -6.66 °C
CC(C)C[C@H](NC(=O)[C@@H](O)[C@H](N)Cc1ccccc1)C(=O)O | -0.66 °C
Cc1nccn1-c1ccc(Sc2cccc(C3(C(N)=O)CCOCC3)c2)cc1 | -0.68 °C
Cc1n[nH]c2ncc(C(=O)N3CCC[C@H]3c3ccc(Cl)cc3)cc12 | 0 °C
COc1cc(-c2cncc(-c3ccc(N4CCN(C(C)C)CC4)cc3)c2C)cc(F)c1C(=O)N1CCCC1 | -3.15 °C
COc1cc(O)c(C(CC(=O)N2C[C@H](C)C[C@H](C)C2)c2ccc3c(c2)OCO3)c(OC)c1 (some centres undefined) | 0.54 °C
O=C1CCCc2[nH]c(-c3ccnc(NCC4CC4)c3)c(Nc3ccccc3)c21 | -0.67 °C
O=C(O)CCn1c2c(c3ccccc31)C[C@H](NS(=O)(=O)c1ccc(F)cc1)CC2 | -1.19 °C
COc1cc(C)c(S(=O)(=O)N(C)CCC(=O)N[C@H]2CC[C@@H](N3CCC4CN(C)CC4C3)CC2)c(C)c1 (some centres undefined) | -4.82 °C
O=C(Nc1ccc(Cl)c(-c2ccccn2)c1)c1cccc(COc2ccc(Br)cc2CNCCO)c1 | -1.21 °C
Cc1cc(-c2cnc(N)c3c(-c4ccc5scnc5c4)csc23)n(C)n1 | -1.04 °C
Cc1nn(-c2nc3ccc(Cl)c(Cl)c3[nH]2)c(O)c1C1OC(=O)c2ccccc21 (centres undefined) | -4.43 °C
Cc1cc2c(ncn2C2(C)CN(C(=O)c3ccn(CC4CCN([C@H]5C=CCCCC5)CC4)c3)C2)c(N)n1 | -1.87 °C
CNc1oc(-c2cccc3ccccc23)nc1C#N | -3.26 °C
Nc1ncnc2c1c(I)cn2[C@@H]1O[C@H](CO)[C@@H](O)[C@H]1O | -1.9 °C
CCCCOc1c(C(=O)c2c(F)cc(C)cc2F)c[nH]c2nncc1-2 | -0.5 °C
O=C(CNC(=O)c1ccc(-c2ccccc2)cc1)NC1CCCc2ccccc21 (centres undefined) | -5.93 °C
CN(C(=O)c1cnn2cccnc12)c1cc2c(cc1N1CCOCC1)C(=O)N(C[C@@H](F)C(C)(C)O)C2 | 0.93 °C

SMILES | ΔTm
Cc1cc(CN)cc(C)c1-c1ncn(C)c1-c1cncn1C | -1.42 °C
COC[C@@H](C)N[C@H]1CC[C@H](Nc2cc(-c3cccc(NCC4(C#N)CCOCC4)n3)c(Cl)cn2)CC1 | -0.6 °C
CC(C)(C[C@H]1CN(S(=O)(=O)c2cccc(C(F)(F)F)c2)c2cc(-c3cc(F)cc(OC(F)F)c3)ccc2O1)C(=O)O | -6.18 °C
Clc1cccc(Nc2nccc(NCCCN3CCOCC3)n2)c1 | -3.15 °C
FC(F)(F)c1ccc(CNc2ccc(Cc3c[nH]c4ncc(Cl)cc34)cn2)cn1 | 2 °C
CCCN1CCC(C#N)(NC(=O)[C@H](CC(C)(C)C)NC(=O)N2CCOCC2)CC1 | -0.48 °C
O=C(Nc1ccccc1C(=O)O)c1cc(S(=O)(=O)c2ccccc2)ccc1Cl | 2.09 °C
N#Cc1ccc(COc2ccc(Br)cc2CNCCO)cn1 | -0.82 °C
CC(C)(C)NC(=O)c1cncn1C1CCN(c2ccc(-c3nnc(C(F)(F)F)o3)cn2)CC1 | -0.5 °C
CC(F)(F)CN1C(=O)c2[nH]nc(-c3cccc4[nH]c(=O)oc34)c2C1c1ccc(Oc2cc(C(F)(F)F)cc(C(F)(F)F)c2)cc1 (centres undefined) | -1.07 °C
Cc1ccc(C(=O)Nc2cc(N3CCN(C)CC3)cc(C(F)(F)F)c2)cc1-n1cc(-c2cnn(C)c2C)nn1 | -2.13 °C
CN1CCN(c2ccnc(NCCc3ccccc3)n2)CC1 | -0.31 °C
Cn1nc(-c2ccc(C(N)=O)cc2)c2ccccc2c1=O | 0.79 °C
Nc1ncnc2c1c(COc1cccc(Cl)c1)nn2C1CCOCC1 | -0.35 °C
COc1cc(N(C)c2ccnc3ccc(C(F)(F)F)cc23)cc(OC)c1OC | -0.67 °C
CN1CCC(F)(Cn2cnc(-c3ccc(F)cn3)c2-c2ccnc3[nH]ccc23)CC1 | -2.6 °C
CCn1c(CNC(=O)c2nc(Cl)cnc2N)[n+](CC)c2ccc(C(=O)N(C)CCN(C)C)cc21 | -0.61 °C
Cn1cc(-n2cnc3c(NCc4nc5cc(Cl)c(Cl)cc5[nH]4)nc(N4CCOCC4)nc32)cn1 | 0.71 °C
CC(C)(C)c1cc(NC(=O)c2csc(Nc3ccc(Cl)cc3)n2)no1 | -0.97 °C
